# Whole data set: some 33,000 sequences, median “E-score (-0.5 to 0.5)” near -0.016, cut for the highest 2% near 0.3. Shown is part of a subset that was picked to be rich in the highest values.
# Target: T1, Yer184c (UniProt P39961)
# T1 sequence: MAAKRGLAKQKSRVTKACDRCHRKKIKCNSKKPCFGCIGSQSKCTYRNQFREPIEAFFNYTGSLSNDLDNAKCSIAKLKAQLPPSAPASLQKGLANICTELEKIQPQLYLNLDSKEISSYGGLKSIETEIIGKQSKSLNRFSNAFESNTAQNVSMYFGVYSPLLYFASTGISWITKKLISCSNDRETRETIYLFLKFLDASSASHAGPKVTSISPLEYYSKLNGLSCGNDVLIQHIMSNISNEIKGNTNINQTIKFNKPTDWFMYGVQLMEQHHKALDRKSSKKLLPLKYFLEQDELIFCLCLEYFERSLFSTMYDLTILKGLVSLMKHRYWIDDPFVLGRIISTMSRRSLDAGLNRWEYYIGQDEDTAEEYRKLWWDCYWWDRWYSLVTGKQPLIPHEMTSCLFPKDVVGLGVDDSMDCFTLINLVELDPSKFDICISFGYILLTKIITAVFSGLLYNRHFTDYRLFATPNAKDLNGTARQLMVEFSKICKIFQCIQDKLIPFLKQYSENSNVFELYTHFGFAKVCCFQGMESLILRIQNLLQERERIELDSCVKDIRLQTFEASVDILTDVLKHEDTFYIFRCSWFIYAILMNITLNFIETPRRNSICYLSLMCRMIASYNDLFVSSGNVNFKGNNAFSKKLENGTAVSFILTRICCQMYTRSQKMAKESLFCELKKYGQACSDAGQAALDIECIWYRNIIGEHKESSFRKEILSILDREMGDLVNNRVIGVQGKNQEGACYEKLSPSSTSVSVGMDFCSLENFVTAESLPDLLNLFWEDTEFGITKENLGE
# Assay: PBM E-score (8-mer binding enrichment) (E-score (-0.5 to 0.5)); higher = stronger / more preferred TF binding
# Conditions: protein concentration: 100 nM; construct: GST-full length
# Outline: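 Bound GST-tagged yeast transcription factors, applied at about 100-200 nM to double-stranded universal all-10-mer Agilent arrays, were detected with fluorescent anti-GST. Scans were normalised with masliner. A modified Wilcoxon-Mann-Whitney statistic, the E-score, was assigned to each ungapped eight-base word pooled with its reverse complement by the Universal PBM Analysis Suite.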
row,Sequence,PBM E-score
1,AGTCGCAA,-0.0383
2,ACCCCACA,-0.308
3,ACCATTCC,0.0171
4,AACCGAGA,0.229
5,CTCCGAAG,0.303
6,CTAAACGC,0.0164
7,ATATATTC,0.319
8,ATCCGTTA,0.367
9,GCGCCGAA,0.343
10,TATGCCGA,0.28
11,ACGGATGC,0.203
12,ATGAACAG,0.17
13,CCTTGCCA,-0.0398
14,ATCGGAAC,0.291
15,ACCATTCA,0.00717
16,ACGGAACA,0.303
17,GGGGGGAC,-0.445
18,ATACATAT,0.255
19,AGCCCGGG,0.268
20,CCTCAACA,0.126
21,ATATACCC,0.021
22,GTCGCGAA,0.00034
23,AAGCCGTC,0.187
24,CCGAATAC,0.293
25,CCTCCCCG,-0.0343
26,CCGGTAGA,0.264

row,Sequence,PBM E-score
1,CTGGAATC,-0.192
2,CCACAGTC,-0.3
3,GGACGCCC,-0.106
4,CACTTCTC,-0.119
5,GATAATTA,0.318
6,CAGCCTGA,-0.0443
7,GACCGGCA,0.173
8,ATTTTAGA,0.0124
9,AACAACCC,-0.0615
10,CCGAGAAA,0.351
11,AATCCTGA,0.0482
12,CGCGCACA,0.112
13,ATGATAAA,0.271
14,ATTGCCGG,0.348
15,CGTTGTTC,-0.00041
16,TTATATAA,0.225
17,ACTATGCA,-0.111
18,AGAGACAC,-0.119
19,GCTGCACA,-0.159
20,ATAGTGAC,-0.0492
21,AGGCGGAA,0.195
22,AGTCGGAC,0.0344
23,AAACGATC,0.161
24,CTGCCGGA,0.349
25,AGCGGATA,0.0602
26,GGCTGCGA,-0.00955

row,Sequence,PBM E-score
1,AGTTCCGC,0.305
2,CCTGCGAG,0.00158
3,GCCCGGGA,0.282
4,AGCCGGGA,0.311
5,CACTAGTA,-0.0824
6,ATAATAAA,0.276
7,CTTCGGAA,0.394
8,AACCCGGC,0.329
9,GATTGGGA,-0.133
10,CCGGAACA,0.435
11,CGCCGGTA,0.216
12,GTCGGGAA,0.0333
13,CCTAAAAA,0.105
14,CGGTCCGA,0.335
15,CGGTCTCA,0.0469
16,CCGCCGCA,0.0998
17,CCTCGGCC,0.257
18,ACAACCCG,0.0761
19,AATATCCG,0.352
20,AAAATTAC,0.127
21,TCGGCTAA,0.313
22,AGTCCGAA,0.343
23,ACCTAATG,-0.284
24,TATTCGAA,-0.106
25,GATCTCGA,0.115
26,AGCCGGGG,0.0566

row,Sequence,PBM E-score
1,GCCGTTAC,0.119
2,AATCGTAT,0.039
3,GACTTTCA,-0.0149
4,AGAAAACC,0.0683
5,AGGCCTAA,0.0613
6,CCGGATGC,0.331
7,CGTTCGGC,0.27
8,AAGAGGCC,-0.172
9,AGGCCAAA,0.0579
10,GATCCAAA,0.196
11,AGTACTGC,-0.177
12,AAATTTGT,0.213
13,TGCAAACA,-0.168
14,CGGTAAAC,0.216
15,CAAGCAGC,-0.149
16,CACGGCAG,0.0946
17,CCTCGGAA,0.28
18,CGCGGATA,0.317
19,ATTTAATA,0.313
20,GCGAAATA,0.206
21,TCTCTTAA,0.126
22,GTGCCGAA,0.387
23,ACGGCGCC,0.122
24,CGGCGCAC,0.216
25,AATTTTAC,0.176
26,ACTATATA,0.19

row,Sequence,PBM E-score
1,ACGACCGG,0.0371
2,ACAGTTAT,-0.0291
3,GGCGATTA,0.0843
4,ATGCCGGC,0.399
5,AATTTTAT,0.379
6,CCGAAATA,0.34
7,CTTTCCGA,0.3
8,AGGAAAAA,0.168
9,ATGCCGTG,0.115
10,CCCAAGTC,-0.223
11,AAAACCCG,0.163
12,AAACCCGA,0.215
13,CAATGCCG,0.22
14,AAGTGTCA,-0.293
15,AATAAATA,0.414
16,AGCCGGCG,0.372
17,ACAAGCTG,0.0583
18,GACTTCCC,-0.0878
19,CAAGCCCA,-0.326
20,GCTACTTA,-0.201
21,ACCGGATA,0.187
22,CAAGAGGA,-0.0179
23,ATCTCCGC,0.14
24,CATTAGGG,-0.12
25,GTTTGCTA,0.0684
26,CGAGGTTC,0.116

row,Sequence,PBM E-score
1,GATCGCAC,-0.0597
2,CCCGGATC,0.318
3,CATGGCGC,-0.0606
4,AGGCCGAA,0.302
5,CCTCGCCC,-0.125
6,CCACGGAG,0.0656
7,AGCTAGAT,-0.104
8,CCGGAAGA,0.344
9,CATGCCTA,-0.261
10,CTACGGAG,0.0895
11,TCGCTAAA,0.0346
12,AAAGGCAT,0.141
13,CGGTTCGC,0.0153
14,AGTGAGAT,-0.107
15,AACCGGGG,-0.0803
16,ACCCGGCA,0.187
17,TGACCGAA,0.228
18,CATCAATC,-0.0552
19,AATTCCCT,-0.0636
20,CTAGTAAC,-0.0898
21,CAGCGTCC,-0.0361
22,AATGCCTA,-0.0279
23,AAGGCCGA,0.338
24,CGGCTTAG,0.213
25,AACGGACC,0.185
26,CTGGGTTA,-0.115

row,Sequence,PBM E-score
1,ACCACAAG,-0.0787
2,CCGGCGCA,0.277
3,AAGCGCTT,0.306
4,CGGAACAG,0.338
5,TGGGTCAA,-0.147
6,GCCGAACA,0.329
7,TCCGTAGA,0.204
8,AGTTCTAT,-0.0389
9,ACGAATAA,0.0316
10,AAAGGGAG,-0.313
11,ACCGGACA,0.122
12,GACCTAAA,0.0912
13,AACCGGAT,0.366
14,AACCCGGG,0.325
15,GGTCCGCA,0.151
16,TTAATAAA,0.328
17,CCGGCTCC,0.293
18,AACGGAGA,0.107
19,ACTGGCGG,-0.0142
20,GATCCGAC,0.0808
21,CGGATCAG,0.224
22,ATGGTATA,-0.0158
